Assay results from PubChem BioAssay (NCI).
Several values for one entry are separate records, joined by “and”; a condition that tells them apart may be missing. Equal entries are not always repeated. The panel holds about 83,000 compounds, 20% with a hit somewhere; the sample as a whole holds those more often.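 Assay: single dose, 48 h. Readout: percent growth (0 = no net growth; negative = cell death). Active: <10.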 Activity calls are given as the source filed them.

What was measured:
Assay in all cases: NCI-60 one-dose screen, 48 h (100 = growth as untreated, 0 = no growth, -100 = all killed)
NCI/ADR-RES ovarian = conditions: 10 µM
T-47D breast = conditions: 10 µM
BT-549 breast = conditions: 10 µM
MDA-MB-435 melanoma = conditions: 10 µM
SW-620 colon = conditions: 10 µM
MCF7 breast = conditions: 10 µM unless noted
HCT-116 colon = conditions: 10 µM
HCC-2998 colon = conditions: 10 µM
KM12 colon = conditions: 10 µM

SMILES | growth (NCI/ADR-RES ovarian) | growth (T-47D breast) | growth (BT-549 breast) | growth (MDA-MB-435 melanoma) | growth (SW-620 colon) | growth (MCF7 breast) | growth (HCT-116 colon) | growth (HCC-2998 colon) | growth (KM12 colon)
O=C1C(=O)c2ccccc2-c2ccccc21 | -41.5% (active) | -50% (active) | -75% (active) | -97.9% (active) | -63.3% (active) | -66.4% (active) | -81.5% (active) | -35.4% (active) | -84.5% (active)
CC(C)C1(NC(=O)C2CC3c4cccc5[nH]cc(c45)CC3N(C)C2)OC2(O)C3CCCN3C(=O)C(Cc3ccccc3)N2C1=O (stereo not given) | 102% (inactive) | 103% (inactive) | 91.4% (inactive) | 102% (inactive) | 103% (inactive) |  | 95.8% (inactive) | 105% (inactive) | 
ClCc1ccc2ccccc2n1 | 98.4% (inactive) | 87% (inactive) | 102% (inactive) | 93.9% (inactive) | 114% (inactive) |  | 91.1% (inactive) | 105% (inactive) | 103% (inactive)
C/C(=C\c1ccc(Cl)c(Cl)c1)[N+](=O)[O-] | 30.8% (inactive) and 93.2% (inactive) | -79.3% (active) and 57.7% (inactive) | 76.3% (inactive) and 103% (inactive) | 126% (inactive) | -89.1% (active) and 98.6% (inactive) | -85.1% (active) and 80.6% (inactive) | -91.5% (active) and 88.2% (inactive) | 99.6% (inactive) and 100% (inactive) | -35.5% (active) and 98.3% (inactive)
CC(C)(C)OOC(=O)/C=C\C(=O)OOC(C)(C)C | 109% (inactive) | 101% (inactive) | 104% (inactive) | 119% (inactive) | 98.7% (inactive) | 98.7% (inactive) | 106% (inactive) | 104% (inactive) | 94.6% (inactive)
O=[N+]([O-])c1ccc(N2CCOCC2)c2c1no[n+]2[O-] | 16.3% (inactive) | 2.59% (active) | -41.5% (active) | 29.2% (inactive) | 3.22% (active) | 13.7% (inactive) | -25.9% (active) | -49.1% (active) | -73.5% (active)
O=[N+]([O-])/C=C\c1ccc2c(c1)OCO2 | 98.5% (inactive) | 75.3% (inactive) | 91.7% (inactive) | -14.8% (active) | 43.2% (inactive) | -10.9% (active) | -20% (active) | 52.6% (inactive) | 38.3% (inactive)
CC[C@@H](C)[C@@H]1NC(=O)C(NC(=O)C(CC(C)C)N(C)C(=O)C2CCCN2C(=O)C(C)O)C(C)OC(=O)C(Cc2ccc(OC)cc2)N(C)C(=O)C2CCCN2C(=O)C(CC(C)C)NC(=O)C(C)C(=O)C(C(C)C)OC(=O)C[C@H]1O (stereo not given in full) | -43.2% (active) | -32.5% (active) | -74.2% (active) | -91.8% (active) | -45.5% (active) |  | -28.8% (active) |  | 
O=[N+]([O-])c1ccc(N(CCO)CCO)c2c1no[n+]2[O-] | 18.3% (inactive) | -14.9% (active) | -61.3% (active) | 2.88% (active) | 0.768% (active) |  | -68.3% (active) | -46.9% (active) | 
COc1ccc(/C=C(\C)[N+](=O)[O-])cc1OC | 90.5% (inactive) | -21.6% (active) | -29.7% (active) | -59.1% (active) | -42.4% (active) |  | -28.9% (active) | 94.3% (inactive) | 54.6% (inactive)
CC(=O)Nc1c2sscc-2n(C)c1=O | -94.8% (active) | -87.4% (active) | -96.4% (active) | -93.7% (active) | -99% (active) |  | -100% (active) | -100% (active) | -100% (active)
COc1ccccc1[As]=[As]c1ccccc1OC (stereo not given) | -72% (active) | -47.2% (active) | -91.9% (active) | -73.2% (active) | -66.3% (active) | -38.3% (active) | -71.3% (active) | -98.2% (active) | -81.8% (active)
C/C1=C\[C@H](C)C[C@H](C)OC(=O)C[C@H](c2ccc(O)cc2)NC(=O)[C@@H](Cc2c(Br)[nH]c3ccccc23)N(C)C(=O)[C@H](C)NC(=O)[C@@H](C)C1 | -21.9% (active) | 4.52% (active) | -76.6% (active) | -12.2% (active) | 6.45% (active) |  | 0.922% (active) | -86.3% (active) | -4.41% (active)
[O-][n+]1ccccc1S | 37% (inactive) | 53.4% (inactive) | 93.5% (inactive) | 53.8% (inactive) | 42% (inactive) |  | -9.38% (active) | 76.7% (inactive) | 
[Cl][Hg][c]1ccc2ccccc2c1 | 63.9% (inactive) | -56.8% (active) | -99% (active) | -76.2% (active) | -92.4% (active) |  | -100% (active) | -49% (active) | 
